# Results as given in PubChem BioAssay (EPA / NIEHS).
# Active and inactive are the calls of the source. The calls were made as follows: active = hit-call score of the fitted dose curve at least 0.9, where 1 is the maximum; inactive = score below 0.9.
# Tests used:
# [1] = ATG_EGR_CIS: Attagene CIS-FACTORIAL HepG2 Assay for human Early Growth Response 1 (EGR1) (AID 2282938); details: HepG2 Attagene CIS-FACTORIAL EGR reporter mRNA; actives raise or lower the signal
# Outline: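 Activity is taken as induction or loss of reporter mRNA versus DMSO, fitted bidirectionally. Transcripts from cis-regulated reporter units in transiently transfected HepG2 were measured after 24 h by RT-PCR with capillary electrophoresis.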
# [2] = ATG_M_19_CIS: Attagene CIS-FACTORIAL HepG2 Assay for M19 Transcription Factor (Internal Marker) (AID 2282939); details: HepG2 Attagene CIS-FACTORIAL M19 internal marker reporter; actives raise or lower the signal
# Outline: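 In this multiplexed cell assay, transiently transfected HepG2 reporter units report endogenous transcription-factor activity; after 24 hours of treatment, labelled reporter cDNA fragments are quantified by capillary electrophoresis and fitted bidirectionally against DMSO.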
# [3] = ATG_Ets_CIS: Attagene CIS-FACTORIAL HepG2 Assay for human Erythroblast Transformation Specific (ETS) (AID 2282941); details: HepG2 ETS cis-reporter transcription, actives raise or lower the signal
# Outline: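 Multiplexed reporter transcript profiling: HepG2, 24 h treatment, total RNA to cDNA, PCR, 6-FAM labelling, HpaI cut, capillary electrophoresis. Gain- or loss-of-signal fitted against DMSO.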
# [4] = biological target: Hepatocyte nuclear factor 3-beta (Homo sapiens) (UniProt Q9Y261); assay: ATG_FoxA2_CIS: Attagene CIS-FACTORIAL HepG2 Assay for human Forkhead box A2 (FOXA2) (AID 2282942); details: HepG2 cis-reporter transcription factor activity, 24 h; actives raise or lower the signal
# Chain of Hepatocyte nuclear factor 3-beta (Homo sapiens) (Q9Y261 whole entry, looked up): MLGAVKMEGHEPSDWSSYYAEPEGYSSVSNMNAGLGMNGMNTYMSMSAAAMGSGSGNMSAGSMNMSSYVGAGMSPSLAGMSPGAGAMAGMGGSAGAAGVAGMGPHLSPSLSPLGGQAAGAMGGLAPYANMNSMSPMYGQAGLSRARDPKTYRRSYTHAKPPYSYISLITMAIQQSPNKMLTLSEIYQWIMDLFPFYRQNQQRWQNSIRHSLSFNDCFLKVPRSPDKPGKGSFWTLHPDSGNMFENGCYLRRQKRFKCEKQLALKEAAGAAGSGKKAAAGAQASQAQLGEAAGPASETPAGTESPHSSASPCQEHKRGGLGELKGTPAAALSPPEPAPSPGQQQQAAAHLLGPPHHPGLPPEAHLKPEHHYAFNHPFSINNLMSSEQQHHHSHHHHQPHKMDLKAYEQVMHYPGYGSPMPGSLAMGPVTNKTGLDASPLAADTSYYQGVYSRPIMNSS
# Outline: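 Reporter transcript induction is measured by fluorescence after capillary electrophoresis of RT-PCR products from HepG2 cells exposed 24 h. Cis-regulated reporter units report endogenous factor activity; curves fitted both directions against DMSO.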
# [5] = ATG_FoxO_CIS: Attagene CIS-FACTORIAL HepG2 Assay for human Forkhead box O (FoxO) (AID 2282943); details: HepG2 Attagene cis-reporter, FoxO element, mRNA; actives raise or lower the signal
# Outline: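 Human hepatoma HepG2 cells carry transiently introduced reporter transcription units controlled by cis promoter elements. Chemical treatment lasted 24 h, and mRNA signal was compared with DMSO.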
# [6] = ATG_GLI_CIS: Attagene CIS-FACTORIAL HepG2 Assay for human Zinc Finger Protein GLI1 (AID 2282945); details: HepG2, Attagene cis-factorial reporter mRNA, GLI element; actives raise or lower the signal
# Outline: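 Bidirectional curve fits relative to DMSO, using reporter mRNA levels from RT-PCR plus capillary electrophoresis. Cells were HepG2 transiently carrying cis-regulated reporter constructs, harvested 24 h after dosing.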
# [7] = biological target: Bile acid receptor (Homo sapiens) (UniProt Q96RI1); assay: ATG_IR1_CIS: Attagene CIS-FACTORIAL HepG2 Assay for human Nuclear Receptor Subfamily 1 Group H Member 4 (NR1H4), IR1 submotif (AID 2282946); details: IR1 reporter transcription, actives raise or lower the signal
# Chain of Bile acid receptor (Homo sapiens) (Q96RI1 whole entry, looked up): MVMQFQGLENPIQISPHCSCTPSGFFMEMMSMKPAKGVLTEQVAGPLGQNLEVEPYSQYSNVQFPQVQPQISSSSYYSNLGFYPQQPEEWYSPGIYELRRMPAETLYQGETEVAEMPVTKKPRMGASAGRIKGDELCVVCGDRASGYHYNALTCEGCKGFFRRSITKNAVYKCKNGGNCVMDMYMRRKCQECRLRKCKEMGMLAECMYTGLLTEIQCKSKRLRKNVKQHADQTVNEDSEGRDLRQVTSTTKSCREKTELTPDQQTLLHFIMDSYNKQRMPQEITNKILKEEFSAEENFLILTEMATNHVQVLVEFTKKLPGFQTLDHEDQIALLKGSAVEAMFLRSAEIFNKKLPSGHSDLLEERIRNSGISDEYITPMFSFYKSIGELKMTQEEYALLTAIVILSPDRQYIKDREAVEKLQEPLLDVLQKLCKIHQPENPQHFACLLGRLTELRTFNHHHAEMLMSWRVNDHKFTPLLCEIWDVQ
# Outline: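 HepG2 cells transiently transfected with multiplexed cis-element reporter units read endogenous transcription factor activity. After 24 h compound exposure, reporter mRNA was quantified by RT-PCR, fluorescent labelling, HpaI digestion and capillary electrophoresis; bidirectional fitting versus DMSO baseline.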
# [8] = ATG_GRE_CIS: Attagene CIS-FACTORIAL HepG2 Assay for human Glucocorticoid Response Elements (GRE) (AID 2282947); details: HepG2 GRE cis-reporter, Attagene multiplex mRNA; actives raise or lower the signal
# Outline: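 Multiplexed cis-reporter mRNA induction, HepG2, 24 h post-dose. RT-PCR, FAM-labelled, HpaI-digested amplicons by CE. Bidirectional fit vs DMSO.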
# [9] = ATG_GATA_CIS: Attagene CIS-FACTORIAL HepG2 Assay for human GATA Binding Protein (AID 2282944); details: HepG2 GATA cis-element reporter, Attagene multiplex mRNA; actives raise or lower the signal
# Outline: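 Measures endogenous transcription factor-driven reporter mRNA in HepG2 cells transiently carrying cis-regulated constructs. 24 h dosing; RNA via oligo(dT) reverse transcription, PCR, HpaI digestion, capillary electrophoresis; fitted relative to DMSO.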
# [10] = ATG_ERE_CIS: Attagene CIS-FACTORIAL HepG2 Assay for Estrogen Response Element (ERE) (AID 2282940); details: HepG2 ERE cis-reporter, Attagene RNA transcript; actives raise or lower the signal
# Outline: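 Measuring endogenous transcription factor output, the assay doses transfected HepG2 cells for 24 hours and quantifies reporter transcripts by fluorescent RT-PCR and capillary electrophoresis, with DMSO as baseline.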
smiles,measurement,setting,value
CC(C)C(C)(N)C#N (stereo unspecified),outcome,[1],inactive
same,outcome,[2],inactive
same,outcome,[3],inactive
same,outcome,[4],inactive
same,outcome,[5],inactive
same,outcome,[6],inactive
same,outcome,[7],inactive
same,outcome,[8],inactive
O=C(O)C1(c2ccc3c(c2)OC[C@H](Cc2ccc(-c4ccccc4)cc2)[C@H]3O)CCCC1,outcome,[1],inactive
same,outcome,[2],inactive
same,outcome,[3],inactive
same,outcome,[4],inactive
same,outcome,[5],inactive
same,outcome,[6],inactive
same,outcome,[7],inactive
Cc1cc(SCc2sc(-c3ccc(C(F)(F)F)c(F)c3)nc2C)ccc1OCC(=O)O,AC50,[1],26.3 µM (active)
same,outcome,[2],inactive
same,outcome,[3],inactive
same,outcome,[4],inactive
same,outcome,[5],inactive
same,outcome,[6],inactive
same,outcome,[7],inactive
same,outcome,[8],inactive
c1cc[c]([Sb]([c]2ccccc2)[c]2ccccc2)cc1,outcome,[1],inactive
same,outcome,[2],inactive
same,outcome,[4],inactive
same,outcome,[5],inactive
same,outcome,[6],inactive
same,outcome,[7],inactive
same,outcome,[8],inactive
CCCCCCCCCCCCOS(=O)(=O)O,outcome,[1],inactive
same,outcome,[2],inactive
same,outcome,[4],inactive
same,outcome,[5],inactive
same,outcome,[9],inactive
same,outcome,[6],inactive
same,outcome,[8],inactive
CCCCN(CCCC)C(=S)S,AC50,[1],110 µM (active)
same,outcome,[2],inactive
same,AC50,[4],100 µM (active)
same,outcome,[5],inactive
same,outcome,[9],inactive
same,AC50,[6],140 µM (active)
same,outcome,[8],inactive
CC(C)N(C(=O)CCl)c1ccccc1,outcome,[1],inactive
same,outcome,[2],inactive
same,outcome,[3],inactive
same,outcome,[4],inactive
same,AC50,[5],33.4 µM (active)
same,outcome,[9],inactive
same,outcome,[6],inactive
same,outcome,[8],inactive
O=c1nc(O)n(Cl)c(=O)n1Cl,outcome,[1],inactive
same,outcome,[2],inactive
same,outcome,[3],inactive
same,outcome,[4],inactive
same,outcome,[5],inactive
same,outcome,[9],inactive
same,outcome,[6],inactive
same,outcome,[8],inactive
CC1(C)[C@H](/C=C2\CCSC2=O)[C@@H]1C(=O)OCc1coc(Cc2ccccc2)c1,AC50,[1],19 µM (active)
same,outcome,[2],inactive
same,outcome,[3],inactive
same,outcome,[4],inactive
same,outcome,[5],inactive
same,outcome,[9],inactive
same,outcome,[6],inactive
same,outcome,[8],inactive
COc1ccc(N)cc1,outcome,[1],inactive
same,outcome,[2],inactive
same,outcome,[3],inactive
same,outcome,[4],inactive
same,outcome,[5],inactive
same,outcome,[9],inactive
same,outcome,[6],inactive
same,outcome,[8],inactive
O=C(O)COc1cc(Cl)c(Cl)cc1Cl,outcome,[1],inactive
same,outcome,[2],inactive
same,outcome,[4],inactive
same,outcome,[5],inactive
same,outcome,[9],inactive
same,outcome,[6],inactive
same,outcome,[7],inactive
O=C(N[C@H]1CN2CCC1CC2)c1ccc2c(c1)OCCO2,outcome,[1],inactive
same,outcome,[2],inactive
same,outcome,[4],inactive
same,outcome,[5],inactive
same,outcome,[9],inactive
same,outcome,[6],inactive
CC(c1ccc(O)cc1)c1ccc(O)cc1,outcome,[1],inactive
same,outcome,[2],inactive
same,AC50,[3],137 µM (active)
same,outcome,[4],inactive
same,outcome,[5],inactive
same,outcome,[6],inactive
same,outcome,[8],inactive
Nc1cccnc1,outcome,[1],inactive
same,outcome,[2],inactive
same,outcome,[3],inactive
same,outcome,[4],inactive
same,outcome,[5],inactive
same,outcome,[6],inactive
same,outcome,[7],inactive
CN(C1CCCCC1)C1CCCCC1,outcome,[1],inactive
same,outcome,[2],inactive
same,outcome,[3],inactive
same,outcome,[4],inactive
same,outcome,[5],inactive
same,outcome,[9],inactive
same,outcome,[6],inactive
same,outcome,[8],inactive
O=NN1CCOCC1,outcome,[1],inactive
same,outcome,[2],inactive
same,outcome,[3],inactive
same,outcome,[4],inactive
same,outcome,[5],inactive
same,outcome,[9],inactive
same,outcome,[6],inactive
same,outcome,[8],inactive
O=C(CBr)c1ccc(O)cc1,outcome,[1],inactive
same,outcome,[2],inactive
same,outcome,[3],inactive
same,outcome,[4],inactive
same,outcome,[5],inactive
same,outcome,[6],inactive
same,outcome,[7],inactive
same,outcome,[8],inactive
CCOP(=S)(OCC)Oc1ccc(Cl)cc1Cl,outcome,[1],inactive
same,outcome,[2],inactive
same,outcome,[3],inactive
same,outcome,[4],inactive
same,outcome,[5],inactive
same,outcome,[9],inactive
same,outcome,[6],inactive
same,outcome,[8],inactive
O=c1[nH]c(=O)n(Cl)c(=O)n1Cl,outcome,[1],inactive
same,outcome,[2],inactive
same,outcome,[4],inactive
same,outcome,[5],inactive
same,outcome,[9],inactive
same,outcome,[6],inactive
same,outcome,[8],inactive
N#Cc1ccccc1Cl,outcome,[1],inactive
same,outcome,[2],inactive
same,outcome,[4],inactive
same,outcome,[5],inactive
same,outcome,[9],inactive
same,outcome,[6],inactive
same,outcome,[7],inactive
Nc1ncn[nH]1,outcome,[1],inactive
same,outcome,[3],inactive
same,outcome,[4],inactive
same,outcome,[5],inactive
same,outcome,[9],inactive
same,outcome,[6],inactive
same,outcome,[7],inactive
same,outcome,[8],inactive
C[C@@H]1O[C@@H](O[C@H]2C[C@@H](O)[C@]3(CO)[C@H]4[C@H](O)C[C@]5(C)[C@@H](C6=CC(=O)OC6)CC[C@]5(O)[C@@H]4CC[C@]3(O)C2)[C@H](O)[C@H](O)[C@H]1O,AC50,[1],0.0716 µM (active)
same,outcome,[10],inactive
same,AC50,[3],0.221 µM (active)
same,outcome,[4],inactive
same,AC50,[5],0.233 µM (active)
same,AC50,[9],0.0716 µM (active)
same,outcome,[6],inactive
same,outcome,[7],inactive
same,AC50,[8],0.287 µM (active)
OC(c1ccc(Cl)cc1)(c1ccc(Cl)cc1)c1cccnc1,outcome,[1],inactive
same,outcome,[10],inactive
same,outcome,[3],inactive
same,outcome,[4],inactive
same,outcome,[5],inactive
same,outcome,[9],inactive
same,AC50,[6],9.04 µM (active)
same,AC50,[7],13.6 µM (active)
CCOP(=O)(OCC)OC(=CCl)c1ccc(Cl)cc1Cl,outcome,[1],inactive
same,outcome,[3],inactive
same,outcome,[4],inactive
same,outcome,[5],inactive
same,outcome,[9],inactive
same,outcome,[6],inactive
NC(=O)CCl,outcome,[1],inactive
same,outcome,[10],inactive
same,outcome,[3],inactive
same,outcome,[4],inactive
same,outcome,[5],inactive
same,outcome,[6],inactive
same,outcome,[7],inactive
CCOC(=O)c1ccccc1S(=O)(=O)NC(=O)Nc1nc(Cl)cc(OC)n1,outcome,[1],inactive
same,outcome,[10],inactive
same,outcome,[3],inactive
same,outcome,[4],inactive
same,outcome,[5],inactive
same,outcome,[9],inactive
same,outcome,[6],inactive
same,outcome,[7],inactive
same,outcome,[8],inactive
C=CC(=O)NC(C)(C)CC(C)=O,outcome,[1],inactive
same,outcome,[10],inactive
same,outcome,[3],inactive
same,outcome,[4],inactive
same,outcome,[5],inactive
same,outcome,[9],inactive
same,outcome,[6],inactive
same,outcome,[8],inactive
CN(N=O)C(N)=O,outcome,[1],inactive
same,outcome,[4],inactive
same,outcome,[5],inactive
same,outcome,[9],inactive
same,outcome,[6],inactive
same,outcome,[7],inactive
same,outcome,[8],inactive
OCCCCO,outcome,[1],inactive
same,outcome,[3],inactive
same,outcome,[4],inactive
same,outcome,[5],inactive
same,outcome,[9],inactive
same,outcome,[6],inactive
same,outcome,[7],inactive
same,outcome,[8],inactive
N#CS,outcome,[1],inactive
same,outcome,[3],inactive
same,outcome,[4],inactive
same,outcome,[5],inactive
same,outcome,[9],inactive
same,outcome,[6],inactive
same,outcome,[8],inactive
